Residues, ends and D or L forms follow the SMILES beside them. *: point of attachment. Cbz = O=C(OCc1ccccc1)*
Experiment: High-throughput drug toxicity screening in the BPDCN cell line Cal-1 (AID 1224825)
Conditions: Cal-1 BPDCN cell viability, qHTS; at 45.8 µM (top of the series) unless noted
From the text: Blastic plasmacytoid dendritic cell neoplasm (BPDCN) is a rare, aggressive and largely incurable hematologic malignancy originating from plasmacytoid dendritic cells (pDCs). Although an initial response to chemotherapy is common, BPDCN prognosis is extremely poor and most patients relapse with drug-resistant disease leading to a median overall survival of ~1 year after diagnosis. To explore novel potential therapeutic strategies in BPDCN, we performed a high-throughput drug toxicity screening in BPDCN cell liens, using of a library of 1,912 small molecules, enriched for compounds that are either approved or in early stages of development for cancer therapy.
A total of 500 exponentially growing Cal-1 cells were seeded per well in 5 uL of media (RPMI + Glutamine, without phenol red plus10% FBS and 1X Pen/Strep) into 1536-well solid white high base tissue culture treated Greiner One Bio Plates (789173-F), using a multidrop combi dispenser and a small sterile cassette. Compounds and controls totaling 23nL per well (negative control DMSO and positive control 9.2 uM Bortezomib-final) were immediately added to the plates using a 1536 head pin tool from Kalypsys. The plates were then covered with stainless steel gasket lids from Kalypsys and incubated for 48 hours at 37C under 95% relative humidity with 5% CO2. After 48 hours, the plates were removed and allowed to reach room temperature before 3 uL of Cell Titer Glo reagent (Promega) were added using an Aurora Flying Reagent Dispenser Bioraptor. The plates were then spun at 1000 rpms to remove bubbles and incubated for 15 minutes at room temperature before reading on a ViewLux using a luminescent filter with a 10 second exposure. The relative luciferase units were used to calculated percent activity using DMSO as 100% and Bortezomib as 0%.

| SMILES | viability (% of control) |
| --- | --- |
| OCc1ccccc1O[C@@H]1O[C@H](CO)[C@H](O)[C@H](O)[C@H]1O | 108% |
| CN(CC(=O)N(Cc1ccc(C2CCCCC2)cc1)c1ccc(C(=O)O)c(O)c1)S(=O)(=O)c1c(F)c(F)c(F)c(F)c1F | 3.33% |
| O=C(C=CC#Cc1cccc(NS(=O)(=O)c2ccccc2)c1)NO | 3.48% |
| C=C1C[C@@]2(O)O[C@@]3(C[C@H]2C(C)C)[C@H](C)CC[C@H]13 | 101% |
| Nc1nc(N)c2nc(-c3cccc(O)c3)c(-c3cccc(O)c3)nc2n1 | 5.3% |
| CCCCCCCCCCCCc1ccc(S(=O)(=O)Nc2nncs2)cc1 | 105% |
| Cn1cc(-c2ccc3ncc(Cc4ccc5ncccc5c4)n3n2)cn1 | 35.3% |
| C=CC(=O)Nc1cccc(Nc2nc(NC3CCC(N(C)C)CC3)nc3c2ncn3C(C)C)c1 (stereo not given) | 2.19% |
| O=C(NCc1ccccc1)[C@H](Cc1ccccc1)NC(=O)[C@@H]1O[C@@H]1C(=O)NCCc1ccc(O)cc1 | 54.1% |
| NC(=O)N1CCC(CC(=O)N2CCC([C@H]3c4ncc(Br)cc4CCc4cc(Cl)cc(Br)c43)CC2)CC1 | 6.4% |
| CC(C=CC1=C(C)CCCC1(C)C)=CC=CC(C)=CC(=O)Nc1ccc(O)cc1 | 4.87% [at 92.2 µM] |
| CC(C)N1[N]C(=C2C=c3cc(O)ccc3=N2)c2c(N)ncnc21 | 2.77% |
| FC(F)(F)c1ccc(Nc2nc3ccc(Oc4ccnc(-c5ncc(C(F)(F)F)[nH]5)c4)cc3[nH]2)cc1 | 24.9% |
| CN1CCCN(C(=O)c2cccc(-c3ccc(C=C4C(=O)Nc5ccc(Cl)cc54)o3)c2)CC1 | 2.05% |
| COc1cc(OC)c(NC(=O)Nc2cc(C)on2)cc1Cl | 80.9% |
| Cc1noc(-c2ccc(CSCCC(=O)O)cc2)c1NC(=O)OC(C)c1ccccc1Cl (stereo not given) | 103% |
| COC(=O)[C@H](CCCN=C(N)N)NS(=O)(=O)c1ccc(C)cc1 | 104% |
| C[C@@H](Cc1cc2c(c(C(N)=O)c1)N(CCCO)CC2)NCCOc1ccccc1OCC(F)(F)F | 97.3% |
| CCN(CC)CCNC(=O)c1c(C)[nH]c(C=C2C(=O)Nc3ccc(F)cc32)c1C | 4.58% [at 92.2 µM] |
| C=CCNC1=C2C[C@@H](C)C[C@H](OC)[C@@H](O)[C@@H](C)C=C(C)[C@H](OC(N)=O)[C@@H](OC)C=CC=C(C)C(=O)NC(=CC1=O)C2=O | 5.31% |

| SMILES | viability (% of control) |
| --- | --- |
| COC1=C2C[C@@H](C)C[C@H](OC)[C@@H](O)[C@@H](C)C=C(C)[C@H](OC(N)=O)[C@@H](OC)C=CC=C(C)C(=O)NC(=CC1=O)C2=O | 4.06% |
| CC(C)C[C@@H](C=O)NC(=O)[C@H](CC(C)C)NC(=O)[C@H](CC(C)C)NC(=O)OCc1ccccc1 (Cbz-Leu-Leu-Leu-aldehyde) | 4.19% |
| N#Cc1cc(NC(=O)Nc2nnc(-c3ccncc3)s2)ccc1-c1cn[nH]c1 | 111% |
| NC(=O)c1ncn([C@@H]2O[C@H](CO)[C@@H](O)[C@@H]2O)c1O | 102% |
| NS(=O)(=O)OC[C@@H]1C[C@@H](n2ccc3c(N[C@H]4CCc5ccccc54)ncnc32)C[C@H]1O | 2.9% |
| Cn1cc(C=CC(=O)c2cccc(F)c2)cc1C=CC(=O)NO | 4.87% |
| CCOC(=O)N1CCN([N+]([O-])=NOc2ccc([N+](=O)[O-])cc2C#N)CC1 | 10.9% |
| CC(Oc1ccc(O)cc1)(P(=O)(O)O)P(=O)(O)O | 107% |
| CC(C)OC(=O)[C@H](C)N[P@](=O)(OC[C@H]1O[C@@H](n2ccc(=O)[nH]c2=O)[C@](C)(F)[C@H]1O)Oc1ccccc1 | 88.9% |
| O=c1c(O)c(-c2ccc(O)c(O)c2)oc2cc(O)ccc12 | 2.16% |
| C[C@@H]1C(=O)O[C@H]2CC34[C@H]5C[C@@H](C(C)(C)C)C36[C@H](OC(=O)[C@@H]6O)O[C@@]4(C(=O)O5)[C@]21O (stereo not given in full) | 69% |
| C=CC[C@@H]1C=C(C)C[C@H](C)C[C@H](OC)[C@H]2O[C@@](O)(C(=O)C(=O)N3CCCC[C@H]3C(=O)O[C@H](C(C)=C[C@@H]3CC[C@H](O)[C@H](OC)C3)[C@@H](C)[C@@H](O)CC1=O)[C@@H](C)C[C@@H]2OC | 44.2% |
| COc1cc2c(cc1OC)[C@@H]1C(=O)c3ccc4c(c3O[C@@H]1CO2)C=CC(C)(C)O4 | 3.79% |
| C[C@@]12C(=O)OC(=O)[C@@]1(C)C1CCC2O1 | 3.87% |
| CN[C@@H]1C[C@H]2O[C@@](C)([C@H]1OC)n1c3ccccc3c3c4c(c5c6ccccc6n2c5c31)C(=O)N[C@H]4O | 4.51% |
| C[C@]12C=CC(=O)N[C@@H]1CC[C@H]1[C@H]3CC[C@@H](C(=O)Nc4cc(C(F)(F)F)ccc4C(F)(F)F)[C@@]3(C)CC[C@@H]12 | 93% |
| O=C1c2cccc(O)c2C(=O)c2c(O)cc(CO)cc21 | 116% |
| COc1cccc2c1C(=O)c1c(O)c3c(c(O)c1C2=O)C[C@@](O)(C(=O)CO)C[C@@H]3O[C@H]1C[C@H](N)[C@@H](O)[C@H](C)O1 | 4.51% |
| CC(C)[C@H](CO)Nc1nc(Nc2cccc(Cl)c2)c2ncn(C(C)C)c2n1 | 1.87% |
| COC(=O)[C@@H]1CC2=CC(=O)CC[C@]2(C)[C@@]23O[C@@H]2C[C@@]2(C)[C@H](CC[C@@]24CCC(=O)O4)[C@@H]13 | 108% |

Reference: PubChem BioAssay (NCATS)
